# Screens from PubChem BioAssay.
# Pf growth 96h: Primary qHTS for delayed death inhibitors of the malarial parasite plastid, 96 hour incubation; P. falciparum luciferase reporter growth, 96 h; Potency, µM (top dose mostly 28.7 µM), actives largely listed as inhibitors; hit rate 6.9% among 320,000; AID 504834, 2011
#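 Two-generation exposure (96 h) targets delayed-death phenotype. Reporter parasites carrying integrated firefly luciferase, in red cells at 2% hematocrit and 0.05% parasitemia final, kept at 37 C, 5% CO2; luminescence loss indicates inhibition.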
# Shiga toxin inh: A qHTS for Small Molecule Inhibitors of Shiga Toxin; hit rate 9.2% among 290,000; Vero cells, Shiga toxin protein synthesis inhibition reporter; inhibition, % at 38.7 µM; AID 2315, 2010; in the data active means inhibition mostly above about 28%, no sharp cut-off; inactive means mostly below about 43%
# CHX counter: Cycloheximide Counterscreen for Small Molecule Inhibitors of Shiga Toxin. cell reporter, cycloheximide protein synthesis inhibition counterscreen. max response, %. hit rate 12% among 300,000. AID 2314, 2010; in the data active means max response mostly above about 13%, no sharp cut-off; inactive means mostly below about 14%; further: read at 38.3 µM for the half of the compounds with a filed dose
# Pf growth 48h: Primary qHTS for delayed death inhibitors of the malarial parasite plastid, 48 hour incubation; P. falciparum luciferase growth in erythrocytes, 48 h; hit rate 5.9% among 310,000; AID 504832, 2011; Potency, µM (doses to about 28.7 µM), usual class: inhibitors
#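 Luciferase-expressing parasites in RBCs, 2% Hct / 0.1% parasitemia final; RPMI 1640 + 0.5% Albumax; 37 C, 5% CO2, one generation; luminescence read-out, lower signal = inhibition.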
# FBPA Giardia inh: qHTS Assay for Inhibitors of Fructose-1,6-bisphosphate Aldolase from Giardia Lamblia; A8B2U2; purified Giardia FBPA; Potency, µM (doses to about 59.6 µM), actives largely listed as inhibitors; hit rate 0.71% among 290,000; further: nearly all actives have a fitted effect of over 55% in size
# Target sequence (A8B2U2 whole entry, looked up): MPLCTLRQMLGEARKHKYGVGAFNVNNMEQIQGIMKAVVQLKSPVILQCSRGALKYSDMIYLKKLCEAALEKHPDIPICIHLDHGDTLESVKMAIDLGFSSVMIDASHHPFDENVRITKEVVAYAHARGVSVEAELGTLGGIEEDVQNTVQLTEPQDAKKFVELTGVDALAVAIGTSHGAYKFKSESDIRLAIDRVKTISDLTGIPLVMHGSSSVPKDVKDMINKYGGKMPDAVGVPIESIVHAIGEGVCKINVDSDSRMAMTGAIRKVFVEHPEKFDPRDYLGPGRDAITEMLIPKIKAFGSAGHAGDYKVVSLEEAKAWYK
#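 Giardia FBPA (40 nM reagent) was preincubated 10 min at RT with compound (up to 57.5 uM final), then substrate plus GAPDH/TPI/NAD/arsenate coupling system with diaphorase/resazurin was added; resorufin fluorescence (525/598 nm) was read after 20 min.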
# NS1 function inh: qHTS Assay for Inhibitors of Influenza NS1 Protein Function. Potency, µM (titrated, usually from 46.1 µM). hit rate 0.4% among 270,000. AID 2326, 2010; calls by dose curve; further: actives are rising curves; nearly all actives have a fitted effect of over 50% in size
#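 Recovery from NS1-induced slow growth read by OD600 in budding yeast switched to galactose assay medium (pH 6.0, -URA) at 1:100 dilution. Compound 23 nl per well; the matching strain lacking NS1 serves as control.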
# Numbers stand for hits; – = inactive; ? = inconclusive; · = no result given. This is a sample that favours compounds with a hit; in the whole collection about 21% have one here. Unless noted, the call rests on the fitted dose curve; in most records, active means well fitted curve in the direction sought with a large enough effect; inconclusive means small, poorly fitted or top-dose-only effect, or another doubt; inactive means no such curve, though single readings can be large; an effect the other way counts as inactive or inconclusive.
SMILES,Pf growth 96h,Shiga toxin inh,CHX counter,Pf growth 48h,FBPA Giardia inh,NS1 function inh
Cc1ccc2cc(C(c3nnnn3C3CCCC3)N(Cc3cccnc3)Cc3ccco3)c(=O)[nH]c2c1 (stereo unspecified),–,–,–,13.1µM,–,–
CCN(C(=O)c1cccc(Br)c1)c1ccccc1,–,–,–,–,–,–
Cc1ccnc2nc(C(=O)OCC(=O)N3CC(C)CC(C)C3)nn12 (stereo unspecified),–,·,·,–,·,·
Cc1ccc2cc(C(c3nnnn3Cc3ccccc3)N3CCN(c4ccccc4)CC3)c(=O)[nH]c2c1 (stereo unspecified),–,–,–,5.9µM,–,–
O=C(COc1cccc(Br)c1)Nc1ccc(N2CCOCC2)cc1N1CCOCC1,–,·,·,?,·,·
CCn1ccnc1CN1CCc2c([nH]c3ccccc23)C1C(C)(C)C (stereo unspecified),–,–,–,4.7µM,–,–
COc1cc(/C=N/Nc2nc(N3CCCC3)nc(N3CCCC3)n2)ccc1O,·,–,–,?,–,–
COc1ccc(-c2nnn(CC(=O)N(Cc3ccccc3Cl)C(C(=O)NCC3CCCO3)c3ccco3)n2)cc1OC (stereo unspecified),–,–,–,9.28µM,–,–
COc1ccc2nc(Nc3ccccc3)sc2c1,–,60.0,30.2,–,–,·
CCCN(CC(=O)Nc1ccccc1C)C(=O)CCN1C(=O)c2cccc([N+](=O)[O-])c2C1=O,?,·,·,–,·,·
Cc1ccc(S(=O)(=O)NNC(=O)c2csnn2)cc1,–,–,–,–,–,–
COc1cc(Cl)c(C)cc1NC(=O)COc1ccccc1[N+](=O)[O-],–,–,–,–,–,–
COc1ccc(C(=O)Nc2ccccc2NC(=O)c2ccco2)c(OC)c1,–,–,–,?,–,·
COc1ccc(C2(c3ccc(OC)cc3)NC(=O)N(CC(=O)NC3CCCC3)C2=O)cc1,–,·,·,–,·,·
Cc1ccc(C)c(NC(=S)N2CCN(c3ccccn3)CC2)c1,?,–,–,–,–,–
COc1ccc(/C=C/C(=O)c2ccc(O)cc2)cc1,–,63.6,37.4,–,–,–
COc1cccc2c1C(=O)c1c(O)c3c(c(O)c1C2=O)C[C@](O)(C(=O)CO)C[C@H]3O[C@@H]1C[C@H](N)[C@H](O)[C@H](C)O1,·,·,·,·,–,·
COCC(C)N=C1NN=C(c2cc(C)n(Cc3ccccc3Cl)c2C)CS1 (stereo unspecified),–,108,55,–,–,·
CCOC(=O)c1ccc(Nc2nc(=O)c3cccnc3s2)cc1,–,–,22,–,–,–
COCCNC(=S)N1CCN(C(c2ccccc2)c2ccccc2)CC1,?,–,–,–,–,–
Cc1cc(N/N=C/c2ccc(O)cc2O)nc(-n2nc(C)cc2C)n1,?,–,–,1.9µM,–,–
COc1ccc2c(C)c(Cc3ccccc3)c(=O)oc2c1OC,–,–,–,12µM,–,–
CC(=Nc1cccc(O)c1)c1sc2ccccc2c1O,–,111,55,–,–,–
CCOC(=O)C1CCN(C(=O)c2cccnc2Oc2ccccc2)CC1,–,–,–,–,–,–
O=C(N/N=C/c1ccc(O)cc1)c1ccncc1,–,–,9.8,–,–,–
SMILES,Pf growth 96h,Shiga toxin inh,CHX counter,Pf growth 48h,FBPA Giardia inh,NS1 function inh
CC1=C(C(=O)OCC(C)C)C(c2ccsc2)C2=C(CCCC2=O)N1 (stereo unspecified),8.28µM,–,–,13.1µM,–,–
Cc1cc(C(=O)NCC(=O)OCC(=O)NCC2CCCO2)ccc1[N+](=O)[O-] (stereo unspecified),–,·,·,–,·,·
Cn1c(=O)c2c(nc(Br)n2Cc2ccc3ccccc3c2)n(C)c1=O,5.22µM,–,–,·,–,–
Cc1ccc(NC(=S)NCc2ccccc2)cc1S(=O)(=O)N1CCCCC1,?,–,–,?,–,?
O=C(c1ccc(N2CCCCC2)c([N+](=O)[O-])c1)N1CCOCC1,?,–,–,–,–,–
O=C(Nc1ccccc1)N1CCC2(CC1)CCN(C(=O)c1cccc(F)c1)CC2,·,·,·,·,–,·
COc1ccc2c(c1)O[C@@H]1c3ccc(OC)cc3OCC21 (stereo partly specified),·,·,·,·,–,·
CC(C)C1/C(=N/O)CC(c2ccccc2)NC1c1ccccc1 (stereo unspecified),9.3µM,–,–,13µM,–,–
COc1ccc(-c2ccc(=O)n(Cc3c(F)cccc3Cl)n2)cc1,–,48.3,22.5,–,–,–
CC(=O)c1c(OC(=O)c2ccccc2)ccnc1C(F)(F)F,–,·,·,–,·,·
Cc1[nH]c2ccc(OC(F)(F)F)cc2c1CCNCc1cccc([N+](=O)[O-])c1,–,–,–,1.47µM,?,–
